Publication PMC7862700, “An all-to-all approach to the identification of sequence-specific readers for epigenetic DNA modifications on cytosine”

How the values were obtained:
Experiment in all cases: DAPPL (digital affinity profiling via proximity ligation, sequencing); 10 mM Tris-HCl pH 7.5, 50 mM NaCl, 1 mM DTT, 4% glycerol, room temperature, 30 min; GST-TFs on glutathione beads, 16-mer random dsDNA library, 0.1% formaldehyde crosslink after washing; high values mean tight binding
FLI1 = biological target: T1, FLI1 (Homo sapiens, UniProt Q01543 1-452); settings: protein: recombinant; tags: N-terminal GST; dsDNA, one strand shown
T1 sequence: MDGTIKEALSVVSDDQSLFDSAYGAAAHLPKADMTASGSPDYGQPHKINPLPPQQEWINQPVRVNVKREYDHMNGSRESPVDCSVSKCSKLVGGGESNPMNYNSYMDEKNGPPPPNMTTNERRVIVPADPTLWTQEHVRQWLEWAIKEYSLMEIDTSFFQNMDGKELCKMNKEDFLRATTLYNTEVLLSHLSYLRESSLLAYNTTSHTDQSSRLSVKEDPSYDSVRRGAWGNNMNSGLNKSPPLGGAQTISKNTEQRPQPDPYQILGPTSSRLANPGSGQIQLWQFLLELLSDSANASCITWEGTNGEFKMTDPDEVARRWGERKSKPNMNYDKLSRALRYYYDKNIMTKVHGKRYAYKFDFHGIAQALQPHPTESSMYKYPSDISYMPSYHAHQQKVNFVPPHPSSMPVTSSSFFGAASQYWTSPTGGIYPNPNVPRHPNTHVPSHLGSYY
Outline: (§1)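 GST fusions of human transcription factors were expressed in yeast and captured with glutathione beads. Once given DNA barcodes and pooled alongside a tag-only sample, they were incubated for 30 min at room temperature with 200 nmole of a random double-stranded 16-mer DNA library in Tris/NaCl/DTT/glycerol buffer, then washed, crosslinked (0.1% formaldehyde), proximity-ligated, PCR-amplified and sequenced on an Illumina NextSeq500. The binding signal of each hexamer is its read frequency for a factor divided by its frequency for the tag-only sample.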

ELK1 = biological target: T2, ELK1 (Homo sapiens, UniProt P19419 1-428); settings: protein: recombinant; tags: N-terminal GST; dsDNA, one strand shown
T2 sequence: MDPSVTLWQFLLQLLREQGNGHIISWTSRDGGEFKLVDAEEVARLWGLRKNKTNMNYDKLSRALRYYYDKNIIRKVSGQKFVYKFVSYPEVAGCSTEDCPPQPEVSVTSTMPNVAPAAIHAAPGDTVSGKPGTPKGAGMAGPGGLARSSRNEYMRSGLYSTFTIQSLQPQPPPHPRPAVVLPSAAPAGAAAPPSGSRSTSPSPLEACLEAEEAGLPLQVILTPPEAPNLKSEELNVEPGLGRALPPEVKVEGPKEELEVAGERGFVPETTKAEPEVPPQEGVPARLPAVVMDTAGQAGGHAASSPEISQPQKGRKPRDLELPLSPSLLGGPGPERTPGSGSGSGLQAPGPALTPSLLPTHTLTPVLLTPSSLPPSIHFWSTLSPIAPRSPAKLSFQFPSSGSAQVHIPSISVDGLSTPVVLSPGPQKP
Outline: as §1

GABPA = biological target: T3, GABPA (Homo sapiens, UniProt Q06546 1-454); settings: protein: recombinant; tags: N-terminal GST; dsDNA, one strand shown
T3 sequence: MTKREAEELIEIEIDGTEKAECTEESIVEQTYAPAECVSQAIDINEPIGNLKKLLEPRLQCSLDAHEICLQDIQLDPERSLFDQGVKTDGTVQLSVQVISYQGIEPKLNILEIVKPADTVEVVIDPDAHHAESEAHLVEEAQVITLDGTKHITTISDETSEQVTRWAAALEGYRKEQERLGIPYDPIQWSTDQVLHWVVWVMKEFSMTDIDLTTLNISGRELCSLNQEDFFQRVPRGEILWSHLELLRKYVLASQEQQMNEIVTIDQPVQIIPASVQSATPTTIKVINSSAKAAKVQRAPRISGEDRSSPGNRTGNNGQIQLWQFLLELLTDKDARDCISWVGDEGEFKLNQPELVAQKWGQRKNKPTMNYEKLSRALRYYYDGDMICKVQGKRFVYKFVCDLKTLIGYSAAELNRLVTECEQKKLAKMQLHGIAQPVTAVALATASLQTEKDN
Outline: as §1

ERG = biological target: T4, ERG (Homo sapiens, UniProt P11308 1-479); settings: protein: recombinant; tags: N-terminal GST; dsDNA, one strand shown
T4 sequence: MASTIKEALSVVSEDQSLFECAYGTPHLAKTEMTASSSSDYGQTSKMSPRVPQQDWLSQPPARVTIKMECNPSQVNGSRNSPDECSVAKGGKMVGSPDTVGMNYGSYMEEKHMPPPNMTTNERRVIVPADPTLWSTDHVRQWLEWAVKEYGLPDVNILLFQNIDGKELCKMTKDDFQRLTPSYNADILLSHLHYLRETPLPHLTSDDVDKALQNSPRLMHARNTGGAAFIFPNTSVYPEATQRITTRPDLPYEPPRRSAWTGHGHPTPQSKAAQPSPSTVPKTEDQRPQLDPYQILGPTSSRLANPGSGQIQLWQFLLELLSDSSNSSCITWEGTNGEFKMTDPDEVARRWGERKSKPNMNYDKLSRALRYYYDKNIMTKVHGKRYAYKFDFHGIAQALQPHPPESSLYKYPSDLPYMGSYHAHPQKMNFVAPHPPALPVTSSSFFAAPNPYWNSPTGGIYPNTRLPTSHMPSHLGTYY
Outline: as §1

ELF1 = ELF1 (Homo sapiens, UniProt P32519 1-619); settings: protein: recombinant; tags: N-terminal GST; dsDNA, one strand shown
Outline: as §1

EHF = biological target: T5, EHF (Homo sapiens, UniProt Q9NZC4 1-300); settings: protein: recombinant; tags: N-terminal GST; dsDNA, one strand shown
T5 sequence: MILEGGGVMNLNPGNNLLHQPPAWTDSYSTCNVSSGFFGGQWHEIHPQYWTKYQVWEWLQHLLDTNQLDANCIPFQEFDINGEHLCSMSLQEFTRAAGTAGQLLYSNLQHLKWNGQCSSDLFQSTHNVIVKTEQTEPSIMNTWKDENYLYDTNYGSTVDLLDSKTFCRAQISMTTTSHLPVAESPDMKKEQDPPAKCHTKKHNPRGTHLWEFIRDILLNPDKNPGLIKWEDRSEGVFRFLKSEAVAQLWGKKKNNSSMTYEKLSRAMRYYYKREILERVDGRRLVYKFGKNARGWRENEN
Outline: as §1

SPI1 = SPI1 (Homo sapiens, UniProt P17947 1-270); settings: protein: recombinant; tags: N-terminal GST; dsDNA, one strand shown
Outline: as §1

SPIB = SPIB (Homo sapiens, UniProt Q01892 1-262); settings: protein: recombinant; tags: N-terminal GST; dsDNA, one strand shown
Outline: as §1

ELK3 = biological target: T6, ELK3 (Homo sapiens, UniProt P41970 1-407); settings: protein: recombinant; tags: N-terminal GST; dsDNA, one strand shown
T6 sequence: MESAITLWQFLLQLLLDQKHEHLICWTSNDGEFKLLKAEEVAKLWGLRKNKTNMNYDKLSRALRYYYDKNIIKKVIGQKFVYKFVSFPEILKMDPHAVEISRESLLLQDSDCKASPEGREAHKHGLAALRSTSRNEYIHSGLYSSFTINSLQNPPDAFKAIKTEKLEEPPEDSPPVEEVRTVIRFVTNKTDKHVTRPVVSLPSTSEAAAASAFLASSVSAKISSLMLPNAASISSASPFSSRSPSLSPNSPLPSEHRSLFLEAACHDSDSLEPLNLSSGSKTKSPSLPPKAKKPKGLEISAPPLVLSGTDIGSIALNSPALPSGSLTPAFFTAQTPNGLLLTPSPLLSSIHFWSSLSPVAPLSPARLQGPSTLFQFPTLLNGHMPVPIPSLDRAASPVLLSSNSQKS
Outline: as §1

FEV = biological target: T7, FEV (Homo sapiens, UniProt Q99581 1-238); settings: protein: recombinant; tags: N-terminal GST; dsDNA, one strand shown
T7 sequence: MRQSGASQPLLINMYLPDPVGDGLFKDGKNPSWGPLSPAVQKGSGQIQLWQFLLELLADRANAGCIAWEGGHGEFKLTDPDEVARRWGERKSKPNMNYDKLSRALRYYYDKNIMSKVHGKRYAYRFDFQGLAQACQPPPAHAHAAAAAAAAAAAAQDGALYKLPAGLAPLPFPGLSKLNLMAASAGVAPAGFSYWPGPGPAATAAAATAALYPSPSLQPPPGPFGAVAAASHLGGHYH
Outline: as §1

ETV5 = ETV5 (Homo sapiens, UniProt P41161 1-510); settings: protein: recombinant; tags: N-terminal GST; dsDNA, one strand shown
Outline: as §1

HSF1 = HSF1 (Homo sapiens, UniProt Q00613 1-529); settings: protein: recombinant; tags: N-terminal GST; chain copies: 3; dsDNA, one strand shown
Outline: as §1

SPIC = biological target: T8, SPIC (Homo sapiens, UniProt Q8N5J4 1-248); settings: protein: recombinant; tags: N-terminal GST; dsDNA, one strand shown
T8 sequence: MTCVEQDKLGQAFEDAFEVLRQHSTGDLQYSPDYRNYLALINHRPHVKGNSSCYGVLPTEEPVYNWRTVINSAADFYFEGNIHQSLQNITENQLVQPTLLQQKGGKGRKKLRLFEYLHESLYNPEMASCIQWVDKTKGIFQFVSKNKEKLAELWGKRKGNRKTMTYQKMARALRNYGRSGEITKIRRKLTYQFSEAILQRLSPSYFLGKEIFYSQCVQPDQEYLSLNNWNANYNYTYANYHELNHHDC
Outline: as §1

ELF4 = ELF4 (Homo sapiens, UniProt Q99607 1-663); settings: protein: recombinant; tags: N-terminal GST; dsDNA, one strand shown
Outline: as §1

ELK4 = biological target: T9, ELK4 (Homo sapiens, UniProt P28324-2 1-405); settings: protein: recombinant; tags: N-terminal GST; dsDNA, one strand shown
T9 sequence: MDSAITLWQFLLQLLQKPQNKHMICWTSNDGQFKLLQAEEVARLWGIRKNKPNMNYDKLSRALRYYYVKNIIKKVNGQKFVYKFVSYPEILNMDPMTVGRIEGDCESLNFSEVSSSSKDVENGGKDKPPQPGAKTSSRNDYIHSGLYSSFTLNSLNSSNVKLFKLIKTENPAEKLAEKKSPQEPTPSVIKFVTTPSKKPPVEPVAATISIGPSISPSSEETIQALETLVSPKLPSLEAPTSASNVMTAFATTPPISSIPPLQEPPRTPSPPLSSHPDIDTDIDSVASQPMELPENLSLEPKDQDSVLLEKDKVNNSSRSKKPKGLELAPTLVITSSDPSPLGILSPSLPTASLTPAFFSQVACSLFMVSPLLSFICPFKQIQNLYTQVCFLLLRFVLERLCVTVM
Outline: as §1

ETV2 = biological target: T10, ETV2 (Homo sapiens, UniProt O00321 1-342); settings: protein: recombinant; tags: N-terminal GST; dsDNA, one strand shown
T10 sequence: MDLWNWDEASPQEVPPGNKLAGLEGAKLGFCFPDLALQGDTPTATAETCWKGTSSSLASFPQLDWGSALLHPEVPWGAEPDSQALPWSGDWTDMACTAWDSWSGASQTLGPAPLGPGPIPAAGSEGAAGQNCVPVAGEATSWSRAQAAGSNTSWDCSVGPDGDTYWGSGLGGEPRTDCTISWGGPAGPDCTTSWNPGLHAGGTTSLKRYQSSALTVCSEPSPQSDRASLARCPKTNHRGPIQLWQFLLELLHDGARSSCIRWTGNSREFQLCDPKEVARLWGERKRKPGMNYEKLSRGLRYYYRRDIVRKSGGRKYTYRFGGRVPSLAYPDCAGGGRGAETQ
Outline: as §1

ELF3 = biological target: T11, ELF3 (Homo sapiens, UniProt P78545 1-371); settings: protein: recombinant; tags: N-terminal GST; dsDNA, one strand shown
T11 sequence: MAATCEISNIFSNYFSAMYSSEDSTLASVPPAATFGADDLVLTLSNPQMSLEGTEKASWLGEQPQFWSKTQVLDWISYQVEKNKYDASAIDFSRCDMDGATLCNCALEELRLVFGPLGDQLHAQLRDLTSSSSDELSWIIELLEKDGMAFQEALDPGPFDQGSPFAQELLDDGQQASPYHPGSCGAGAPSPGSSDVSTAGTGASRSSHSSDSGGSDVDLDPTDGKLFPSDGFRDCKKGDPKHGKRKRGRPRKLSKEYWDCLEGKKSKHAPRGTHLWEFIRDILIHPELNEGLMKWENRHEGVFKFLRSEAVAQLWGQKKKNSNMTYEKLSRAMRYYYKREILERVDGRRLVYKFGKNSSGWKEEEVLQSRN
Outline: as §1

CRX = CRX (Homo sapiens, UniProt O43186 1-299); settings: protein: recombinant; tags: N-terminal GST; dsDNA, one strand shown
Outline: as §1

ETV1 = ETV1 (Homo sapiens, UniProt P50549 1-477); settings: protein: recombinant; tags: N-terminal GST; dsDNA, one strand shown
Outline: as §1

Chain of ETV1 (P50549 whole entry): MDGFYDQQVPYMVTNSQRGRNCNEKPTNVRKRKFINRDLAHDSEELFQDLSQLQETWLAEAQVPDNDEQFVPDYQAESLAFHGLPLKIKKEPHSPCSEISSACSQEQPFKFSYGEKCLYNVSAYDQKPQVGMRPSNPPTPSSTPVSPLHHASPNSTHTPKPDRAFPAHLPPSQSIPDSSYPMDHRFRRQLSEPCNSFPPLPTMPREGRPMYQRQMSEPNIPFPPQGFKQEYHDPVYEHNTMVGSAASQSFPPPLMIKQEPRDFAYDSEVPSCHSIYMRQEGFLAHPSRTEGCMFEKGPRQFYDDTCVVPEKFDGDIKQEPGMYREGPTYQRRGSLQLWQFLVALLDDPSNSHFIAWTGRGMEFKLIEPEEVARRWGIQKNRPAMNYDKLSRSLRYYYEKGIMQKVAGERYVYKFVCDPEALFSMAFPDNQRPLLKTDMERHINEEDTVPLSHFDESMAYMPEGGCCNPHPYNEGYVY
Chain of CRX (O43186 whole entry): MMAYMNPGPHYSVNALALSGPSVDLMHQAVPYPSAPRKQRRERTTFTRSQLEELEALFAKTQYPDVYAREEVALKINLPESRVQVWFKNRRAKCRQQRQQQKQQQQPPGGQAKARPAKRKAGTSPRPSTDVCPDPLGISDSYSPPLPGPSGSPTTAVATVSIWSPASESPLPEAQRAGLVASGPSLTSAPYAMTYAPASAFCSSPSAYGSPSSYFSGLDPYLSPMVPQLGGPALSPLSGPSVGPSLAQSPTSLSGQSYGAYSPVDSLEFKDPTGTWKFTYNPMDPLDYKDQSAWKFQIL
Chain of HSF1 (Q00613 whole entry): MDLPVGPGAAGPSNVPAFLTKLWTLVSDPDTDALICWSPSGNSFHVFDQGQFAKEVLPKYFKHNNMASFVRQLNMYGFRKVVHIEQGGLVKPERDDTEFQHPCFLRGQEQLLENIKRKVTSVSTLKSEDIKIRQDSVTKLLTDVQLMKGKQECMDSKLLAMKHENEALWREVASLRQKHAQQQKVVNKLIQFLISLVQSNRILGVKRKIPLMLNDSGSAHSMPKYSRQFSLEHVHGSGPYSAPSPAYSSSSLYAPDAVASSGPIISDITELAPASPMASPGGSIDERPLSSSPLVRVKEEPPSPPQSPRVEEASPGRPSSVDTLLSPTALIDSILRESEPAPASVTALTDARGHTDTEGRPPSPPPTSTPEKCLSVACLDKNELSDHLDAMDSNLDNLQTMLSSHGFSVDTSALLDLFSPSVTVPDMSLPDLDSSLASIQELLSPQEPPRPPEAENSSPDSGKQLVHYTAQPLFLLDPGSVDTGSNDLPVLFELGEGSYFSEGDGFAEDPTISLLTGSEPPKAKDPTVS
Chain of ELF1 (P32519 whole entry): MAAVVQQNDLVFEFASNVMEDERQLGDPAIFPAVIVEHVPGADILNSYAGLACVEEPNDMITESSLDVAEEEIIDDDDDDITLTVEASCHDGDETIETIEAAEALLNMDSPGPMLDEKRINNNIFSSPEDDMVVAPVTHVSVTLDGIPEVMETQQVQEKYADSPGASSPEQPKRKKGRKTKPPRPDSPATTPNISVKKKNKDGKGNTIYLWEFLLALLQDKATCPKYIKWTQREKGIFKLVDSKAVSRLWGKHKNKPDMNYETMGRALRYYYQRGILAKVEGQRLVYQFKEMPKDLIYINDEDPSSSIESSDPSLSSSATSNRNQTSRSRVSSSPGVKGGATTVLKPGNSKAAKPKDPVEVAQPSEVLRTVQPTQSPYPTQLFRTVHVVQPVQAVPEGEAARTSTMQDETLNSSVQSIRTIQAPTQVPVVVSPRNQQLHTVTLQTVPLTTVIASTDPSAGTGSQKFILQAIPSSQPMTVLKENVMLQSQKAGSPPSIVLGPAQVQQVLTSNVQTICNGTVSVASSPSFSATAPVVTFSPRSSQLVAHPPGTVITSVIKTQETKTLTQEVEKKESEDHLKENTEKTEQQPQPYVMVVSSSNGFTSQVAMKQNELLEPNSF
Chain of ELF4 (Q99607 whole entry): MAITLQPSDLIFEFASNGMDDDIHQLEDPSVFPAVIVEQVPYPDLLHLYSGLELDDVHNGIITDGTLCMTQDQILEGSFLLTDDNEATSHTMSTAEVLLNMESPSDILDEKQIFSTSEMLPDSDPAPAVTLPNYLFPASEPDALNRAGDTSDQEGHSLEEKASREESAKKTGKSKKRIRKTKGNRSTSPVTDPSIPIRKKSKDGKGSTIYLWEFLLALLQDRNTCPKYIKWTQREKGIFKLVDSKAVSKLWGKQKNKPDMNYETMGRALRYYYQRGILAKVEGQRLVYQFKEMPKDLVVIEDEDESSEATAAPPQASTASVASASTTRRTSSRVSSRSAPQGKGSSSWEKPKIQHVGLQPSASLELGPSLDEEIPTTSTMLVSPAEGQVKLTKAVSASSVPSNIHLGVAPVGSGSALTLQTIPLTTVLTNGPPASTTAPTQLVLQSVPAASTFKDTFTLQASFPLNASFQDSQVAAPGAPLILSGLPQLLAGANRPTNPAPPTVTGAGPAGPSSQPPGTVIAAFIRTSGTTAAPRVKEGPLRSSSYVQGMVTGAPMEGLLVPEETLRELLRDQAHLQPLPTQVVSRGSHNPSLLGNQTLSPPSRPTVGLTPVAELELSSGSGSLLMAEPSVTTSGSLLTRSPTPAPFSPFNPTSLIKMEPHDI
Chain of SPIB (Q01892 whole entry): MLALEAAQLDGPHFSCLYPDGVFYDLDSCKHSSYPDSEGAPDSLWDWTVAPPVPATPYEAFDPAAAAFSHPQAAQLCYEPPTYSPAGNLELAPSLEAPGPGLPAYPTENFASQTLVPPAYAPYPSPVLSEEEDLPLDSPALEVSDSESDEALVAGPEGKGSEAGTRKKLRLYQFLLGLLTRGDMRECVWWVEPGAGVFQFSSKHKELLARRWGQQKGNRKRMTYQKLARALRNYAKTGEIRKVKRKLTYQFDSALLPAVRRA
Chain of ETV5 (P41161 whole entry): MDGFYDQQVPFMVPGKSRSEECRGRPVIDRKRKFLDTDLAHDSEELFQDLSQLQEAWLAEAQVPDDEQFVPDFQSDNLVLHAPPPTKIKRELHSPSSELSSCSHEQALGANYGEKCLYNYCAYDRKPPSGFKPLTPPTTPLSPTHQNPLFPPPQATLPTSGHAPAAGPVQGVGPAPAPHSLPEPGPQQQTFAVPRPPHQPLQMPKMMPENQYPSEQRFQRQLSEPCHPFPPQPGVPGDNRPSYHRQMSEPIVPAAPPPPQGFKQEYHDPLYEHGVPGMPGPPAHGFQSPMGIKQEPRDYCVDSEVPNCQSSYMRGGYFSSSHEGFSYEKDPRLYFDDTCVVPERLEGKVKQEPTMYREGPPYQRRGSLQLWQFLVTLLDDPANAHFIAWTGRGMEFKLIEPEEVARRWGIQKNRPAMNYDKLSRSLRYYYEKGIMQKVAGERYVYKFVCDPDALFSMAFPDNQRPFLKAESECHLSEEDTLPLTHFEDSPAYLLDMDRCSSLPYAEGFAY

## AATGAA
FLI1
  binding signal: 1.11 fold enrichment (6-mer frequency, TF over GST control)
ELK1
  binding signal: 1.1 fold enrichment (6-mer frequency, TF over GST control)
GABPA
  binding signal: 1.22 fold enrichment (6-mer frequency, TF over GST control)
ERG
  binding signal: 1.21 fold enrichment (6-mer frequency, TF over GST control)
ELF1
  binding signal: 1.15 fold enrichment (6-mer frequency, TF over GST control)
EHF
  binding signal: 1.18 fold enrichment (6-mer frequency, TF over GST control)
SPI1
  binding signal: 1.24 fold enrichment (6-mer frequency, TF over GST control)
SPIB
  binding signal: 1.2 fold enrichment (6-mer frequency, TF over GST control)
ELK3
  binding signal: 1.26 fold enrichment (6-mer frequency, TF over GST control)
FEV
  binding signal: 1.11 fold enrichment (6-mer frequency, TF over GST control)
ETV5
  binding signal: 1.16 fold enrichment (6-mer frequency, TF over GST control)
HSF1
  binding signal: 1.12 fold enrichment (6-mer frequency, TF over GST control)
SPIC
  binding signal: 1.26 fold enrichment (6-mer frequency, TF over GST control)
ELF4
  binding signal: 1.2 fold enrichment (6-mer frequency, TF over GST control)
ELK4
  binding signal: 1.24 fold enrichment (6-mer frequency, TF over GST control)
ETV2
  binding signal: 1.08 fold enrichment (6-mer frequency, TF over GST control)
ELF3
  binding signal: 1.24 fold enrichment (6-mer frequency, TF over GST control)
CRX
  binding signal: 1.03 fold enrichment (6-mer frequency, TF over GST control)
ETV1
  binding signal: 1.17 fold enrichment (6-mer frequency, TF over GST control)
